# Screens as filed in PubChem.
# A selection: hits, their analogues and other compounds. The true share with any hit is near 2.5%.
# Env fusion inh: HIV envelope-mediated fusion inhibition | 360,000 tested, 1.1% active | inhibition, % at 12.3 µM | HeLa-JRFL Env/CEM21 cell fusion, luciferase;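 active = mean replicate inhibition score of at least 50 and every replicate individually at or above 50; inconclusive = only one of the two criteria met; inactive = mean below 50 and not all replicates reaching 50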;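 note: 0% = plate neutral controls and 100% = maraviroc near 300 nM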
# PAX8 inh HTS: inhibitors of PAX8 transcriptional activity in RMG-I cells. RMG-I TPO-luciferase reporter, SteadyGlo, 24 h. inhibition, % at 12.6 µM. 360,000 tested, 1.2% active. AID 652154;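 active = mean replicate inhibition at least 60% with every replicate also reaching 60%; inconclusive = only one of the two criteria is met; inactive = mean below 60% and not all replicates reaching 60%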;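 note: luciferase light reporting Pax8 driven TPO promoter activity; plate controls were median of neutral control wells for no effect and mitoxantrone controls for full effect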
# F508del corr: correctors of CFTR F508del function in bronchial epithelial cells; CFBE cells, YFP halide quenching; stimulated with forskolin plus potentiator P3; % fluorescence drop versus neutral controls; activity (quench increase), % at 7.58 µM; 350,000 tested, 0.36% active; AID 720511;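 active = mean added fluorescence quench of at least 8% versus neutral control, with both replicates also reaching 8%; inconclusive = only one of the mean or replicate conditions met; inactive = mean below 8% and not both replicates reaching 8%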;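 note: cells transiently co-express mutant CFTR-F508del with the halide-sensitive YFP; corrector assay measuring rescue of mutant channel to the surface after 24 h compound exposure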
# EWS-Fli inh: inhibitors of EWS/Fli oncoprotein transcriptional activity; inhibition, % at 12.6 µM; 350,000 tested, 0.67% active; A673 NR0B1-luciferase reporter, viability-normalised;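 active = mean inhibition of at least 50% after viability correction, with every replicate also passing that limit; inconclusive = mean reaches 50% but only one of two replicates passes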;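 note: firefly luciferase signal divided by Alamar Blue viability fluorescence both relative to DMSO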
# GAA850 FXN act: activators of GAA850 frataxin (FXN) promoter; HEK293 lucGAA850 FXN promoter luciferase reporter, 24 h; percent of 10 µM SAHA response; activation, % at 6 µM; 360,000 tested, 0.56% active; AID 540364;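 active = activation above the average of all compounds screened plus 3 SD, cutoff fixed separately per campaign, cut at about 7.5% in these data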;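 note: 0% = DMSO wells and 100% = 10 µM SAHA wells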
# The depositor's hits bear a star; u = inconclusive; x = no result shown; [ ] = dose if it differs, or a comment.
SMILES,Env fusion inh,PAX8 inh HTS,F508del corr,EWS-Fli inh,GAA850 FXN act
O=C(Nc1ccccc1)c1ccccc1NC(=O)C1CCCCC1,x,x,x,x,-1
O=C(Nc1ccccc1N1CCN(C(=O)c2ccccc2)CC1)c1ccc(Br)o1,69*,26,1,x,1
CC(C)c1nnc(NC(=O)c2nc(S(=O)(=O)Cc3ccccc3)ncc2Cl)s1,-157,17,2,64*,-9
C[C@@H]1CN([C@H](C)CO)C(=O)c2cc(C#Cc3cccc(F)c3)cnc2O[C@@H]1CN(C)C(=O)C1CCOCC1,1[16.7 µM],x,1,-8,x
C[C@@H]1CCCCO[C@H](CN(C)C(=O)C2CCCCC2)[C@H](C)CN([C@H](C)CO)C(=O)c2cc(NC(=O)CCC(F)(F)F)ccc2O1,22[16.7 µM],x,2,5,x
C[C@@H]1CN([C@@H](C)CO)C(=O)Cc2cc(NS(=O)(=O)c3ccc(Cl)cc3)ccc2O[C@H]1CN(C)Cc1ccc(Oc2ccccc2)cc1,u,106*,-1,-23,x
O=C(C[C@@H]1C=C[C@@H](NC(=O)NC2CCCCC2)[C@@H](CO)O1)NCc1ccc(Cl)cc1,13[16.7 µM],8,-2,1,x
CC(=O)c1ccc(N2CCN(C(=O)c3cc4c(-c5ccccc5F)nn(C)c4s3)CC2)cc1,66*,19,2,10,1
CN(C)CCCNC(=O)C[C@H]1CC[C@@H](NC(=O)Cc2cccnc2)[C@@H](CO)O1,-15[16.7 µM],-2,4,-3,x
COc1cccc(-c2ccc3c(c2)[C@@H]2[C@@H](CCN2S(=O)(=O)c2ccccc2OC)[C@H](CO)N3C)c1,x,84*,2,0,x
CCCOc1ccc(C(F)(F)F)cc1NC(=O)CCc1c(C)noc1C,98*,-10,2,5,5
CN(C(=O)c1ccc2c(c1)OCO2)C1(C(=O)NC2CCCC2)CCCCC1,-36,-18,x,x,-1
O=C(Cc1ccccc1)N1CC2(C1)[C@@H](c1ccccc1)[C@@H](CO)N2S(=O)(=O)Cc1ccccc1,x,6,5,3,x
COc1cccc(/C=C/C(=O)NCCc2ccc3c(c2)OCCO3)c1,-19,6,x,57*,0
Cc1cc(C2CCCCC2)n(O)c(=O)c1,9,73*,0,31,-2
C[C@@H]1CN([C@@H](C)CO)C(=O)c2cccc(NS(C)(=O)=O)c2O[C@@H]1CN(C)Cc1ccccc1,10[16.7 µM],1,-4,2,x
CC1CCC(NC(=O)CCNS(=O)(=O)c2ccccc2)CC1 (centres undefined),0,-19,2,-23,1
CC(/C=N/NC(=O)c1cc(-c2ccc(Cl)cc2)nc2ccccc12)=C\c1ccco1,-259,87*,x,x,-1
Cc1cc(C)c2oc(-c3cccc(N)c3)nc2c1,-380,-118,0,-78,4
C[C@H]1CCCCO[C@@H](CN(C)Cc2ccc(C(F)(F)F)cc2)[C@@H](C)CN([C@@H](C)CO)C(=O)c2cc(NC(=O)Nc3ccc(F)cc3)ccc2O1,87*[16.7 µM],105*,2,19,x
CS(=O)(=O)Nc1ccc2c(c1)[C@@H]1C[C@H](CC(=O)NCc3ccc(Oc4ccccc4)cc3)O[C@@H](CO)[C@@H]1O2,4[16.7 µM],85*,2,43,x
C[C@@H]1CN([C@H](C)CO)C(=O)Cc2cc(NS(=O)(=O)c3ccc(Cl)cc3)ccc2O[C@@H]1CN(C)Cc1ccc(Oc2ccccc2)cc1,6[16.7 µM],5,2,9,x
C[C@H]1CCCCO[C@H](CN(C)Cc2ccc(C(F)(F)F)cc2)[C@@H](C)CN([C@@H](C)CO)C(=O)c2cc(NC(=O)Cc3ccccc3)ccc2O1,u,76*,5,14,x
CCC(=O)N1[C@@H](CO)[C@@H](c2ccccc2)C12CN(Cc1cccnc1)C2,x,x,1,7,x
C/C=C/c1ccc2c(c1)O[C@H](CN(C)CC1CCCC1)[C@@H](C)CN([C@H](C)CO)S2(=O)=O,5[16.7 µM],23,-5,3,x
SMILES,Env fusion inh,PAX8 inh HTS,F508del corr,EWS-Fli inh,GAA850 FXN act
O=C(N[C@H]1CC[C@H](CCn2cc(C3(O)CCCC3)nn2)O[C@@H]1CO)C1CCOCC1,13[16.7 µM],4,0,-7,x
COc1ccc(S(=O)(=O)N(C)C[C@H]2OCCCC[C@@H](C)Oc3ccc(NC(=O)Nc4ccccc4)cc3C(=O)N([C@@H](C)CO)C[C@H]2C)cc1,-5[16.7 µM],22,-3,12,x
FC(F)(F)c1cccc(CC2CN(Cc3ccccc3)Cc3ccccc3N2c2cc(Cl)cc(Cl)c2)c1 (centres undefined),-55,42,-1,76*,-2
Cc1ccc(C(C)C)c(OCc2nn(CC(=O)c3ccc(Cl)cc3)c3[n+]2CCCCC3)c1,33,66*,8,u,-3
COc1ccc2ccccc2c1/C=N/NC(=O)c1nnn(-c2nonc2N)c1C(C)C,5,2,-3,x,-1
N#C/C(=C\c1ccccn1)c1nc2ccccc2s1,-12,6,41*,-42,5
